# High-throughput results from PubChem BioAssay.
# Shown are actives, neighbours in structure and some others; about 3% of the full set was active somewhere.
# NLRP3 yeast inh: NALP3 inhibition in yeast; Yeast reconstituted NLRP3/ASC/caspase-1, beta-gal luminescence, 24 h; AID 2825; hit rate 0.39% among 330,000; inhibition, % at 10 µM;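 active = inhibition of 50% or more; inactive = inhibition below 50%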;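 note: plate controls were induced DMSO wells for no effect and uninduced yeast grown without galactose for full effect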
# CHT PAM: allosteric activators of human choline transporter CHT; Q9GZV3; CHT-expressing cells, membrane potential dye, choline EC20; stronger effect = higher value; LV-AA mutant CHT in HEK293 cells; B-score at 10 µM; hit rate 0.49% among 310,000; AID 488977;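 active = initial fluorescence not abnormally high and integrated response B-score, plate-corrected, over 3 SD above library mean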
# Target sequence (Q9GZV3 whole entry, looked up): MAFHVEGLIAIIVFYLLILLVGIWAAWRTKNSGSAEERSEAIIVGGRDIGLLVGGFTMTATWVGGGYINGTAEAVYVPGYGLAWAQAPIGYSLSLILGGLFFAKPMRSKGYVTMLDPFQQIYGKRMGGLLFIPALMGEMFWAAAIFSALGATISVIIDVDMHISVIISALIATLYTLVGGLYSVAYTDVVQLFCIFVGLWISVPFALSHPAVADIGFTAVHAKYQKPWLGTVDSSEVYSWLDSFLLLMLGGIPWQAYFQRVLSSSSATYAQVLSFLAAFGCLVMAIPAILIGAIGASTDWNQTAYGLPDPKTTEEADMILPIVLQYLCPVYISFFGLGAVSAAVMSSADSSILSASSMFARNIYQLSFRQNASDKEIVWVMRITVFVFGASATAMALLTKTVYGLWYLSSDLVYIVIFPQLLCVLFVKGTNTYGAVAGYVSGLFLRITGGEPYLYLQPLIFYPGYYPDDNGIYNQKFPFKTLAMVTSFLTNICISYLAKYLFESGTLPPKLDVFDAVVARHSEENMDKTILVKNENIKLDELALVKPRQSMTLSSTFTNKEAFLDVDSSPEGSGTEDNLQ
# A1 inh: inhibitors of the anti-apoptotic protein A1, read as caspase activation | MEF A1-2A-BIM cells, Caspase-Glo 3/7 luminescence, 3 h; percent of clofoctol response, vehicle zero | caspase activation, % (concentration not given with the values) | hit rate 0.066% among 330,000;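 active = over half of replicate activation scores above 10%, or exactly half above 10 with the replicate mean above 10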
# CHT block: inhibits the human high affinity choline transporter | Q9GZV3 | CHT-expressing cells, membrane potential dye, choline response; stronger effect = lower value | B-score at 10 µM | hit rate 0.86% among 310,000 | AID 488975;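 active = B-score over 3 SD under the library average, and starting fluorescence ratio not unusually high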;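 note: choline stimulus applied at its EC90 after an EC20 pre-addition; B-score computed on integrated fluorescence ratio after choline addition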
# NALP1 yeast inh: inhibitors of NALP1 inflammasome in yeast; S. cerevisiae NALP1/ASC/caspase-1 growth, X-gal OD620, 72 h; inhibition, % at 10 µM; hit rate 0.61% among 280,000; AID 2071; in the data active = inhibition mostly above about 24%, no sharp cut-off; inactive = mostly below about 32%
# SUMO Mot1 rescue: inhibitors of SUMOylation pathway: yeast Mot1-301 growth rescue | S. cerevisiae Mot1-301 growth rescue, ATP luminescence, 38.5C; percent above DMSO median, 100 means doubled | growth rescue, % at 18.8 µM | hit rate 1% among 320,000;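 active = every valid replicate shows activation above 250% relative to neutral control wells; inactive = the rest, any valid replicate at or below 250%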;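 note: OY570 slx delta 5 strain wells were the positive control but not used for scaling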
# * marks the source's active call; other numbers are inactive results; i = inactive; ? = inconclusive; nt = no result shown.
SMILES,NLRP3 yeast inh,CHT PAM,A1 inh,CHT block,NALP1 yeast inh,SUMO Mot1 rescue
Cc1cc(N)ccc1NC(=O)CN1CCCC1,0,i,3,i,13,111
Cc1ccc(/C=C2/SC(=S)N(c3ccc(S(=O)(=O)Nc4nccs4)cc3)C2=O)cc1,6,i,-1,i,nt,4
CN(C)c1ccc(/C=C(/C(=O)c2ccc(Cl)cc2Cl)n2cncn2)cc1,9,i,1,i,nt,308*
COc1ccc(NC(=O)CN(C)C(=O)c2c(-c3c(F)cccc3Cl)noc2C)cc1,-3,i,1,i,nt,688*
OCC[C@H]1C[C@H](O)[C@@H](O)[C@@]2(CCc3ccccc3CO2)O1,3,i,1,i,nt,-10
O=C(c1ccccc1NS(=O)(=O)c1cccc([N+](=O)[O-])c1)N1CCCC1,9,i,0,i,10,-5
COc1ccc(NC(=O)CSc2nnc(-c3cccs3)n2N)c(OC)c1,12,i,1,i,nt,-9
CCc1ccc([C@@H]2CC=C(C(=O)O)[C@H](c3ccccc3F)N2S(=O)(=O)c2ccc(C)cc2)cc1,11,i,0,i,nt,302*
Cc1ccc(-c2csc3ncn(C(C)C(=O)O)c(=O)c23)cc1 (centres undefined),12,i,1,i,-4,3
Cn1c(-c2cccc(Br)c2)cnc1NCc1ccccc1O,22,i,1,i,24,25
O=c1c(O)c(-c2cc(O)c(O)c(O)c2)oc2cc(O)cc(O)c12,14,i,0,i,nt,265*
CCC1(CC)C(=O)N(C)C(=O)NC1=Nc1ccc(OC)cc1,13,i,1,i,41*,6
CC1CC(C)CN(C(=O)CSc2nnc(-c3ccc(Cl)cc3)o2)C1 (centres undefined),24,i,1,i,35*,60
O=C(CSc1nnc(CNC(=O)c2ccco2)o1)Nc1ccc(Br)cc1,9,i,0,i,8,57
Cc1ccc(C)c(N(C(=O)c2csnn2)C(C(=O)NC2CCCCC2)c2cccnc2)c1 (centres undefined),11,i,0,i,7,1
Nc1ccccc1-n1cccc1,17,i,0,i,-4,315*
CCCCC[C@@H]1C=C(C(=O)O)[C@H](c2ccc(CC)cc2)N1S(=O)(=O)c1ccc(C)cc1,-1,nt,1,nt,nt,354*
CC(=O)OCCn1c(C)[n+](CCOC(C)=O)c2cc(Cl)c(Cl)cc21,0,i,-1,i,37,1
O=C(c1ccc([N+](=O)[O-])cc1)N(Cc1ccc(Br)cc1)N1C(=O)CCCC1=O,6,i,0,i,34*,10
Cc1nn(-c2ccc(Cl)cc2)c2[nH]c(CCl)cc(=O)c12,19,i,0,-9.4*,12,-7
Cc1ccc(CN2C(=O)C(=O)c3cc(C)ccc32)cc1,26,nt,?,nt,nt,101
O=C(c1cc2ccccn2n1)N1CCCC1,nt,nt,nt,nt,10,nt
CC(=O)N1CC(=O)N(c2ccccc2)C1=O,12,i,-3,i,8,-15
O=C(O)Cc1ccc(NC(=O)Nc2ccc(Br)cc2)cc1,3,i,-2,i,32*,13
COc1ccccc1N1CCN(CC(O)COc2ccc3c(c2)OCO3)CC1 (centres undefined),3,i,0,i,23*,-2
SMILES,NLRP3 yeast inh,CHT PAM,A1 inh,CHT block,NALP1 yeast inh,SUMO Mot1 rescue
CC(NC(=S)NC(=O)c1ccccc1Br)c1ccccc1 (centres undefined),32,i,-1,i,-3,0
CCOc1cc(/C=N/NC(=O)c2ccc(N(C)S(=O)(=O)c3ccccc3)cc2)ccc1OC,14,i,0,i,14,33
c1ccc(CN2C3=NCCN3c3ccccc32)cc1,0,i,2,i,20,-2
N=C(N)SCCc1cnc[nH]1,1,i,1,i,nt,4
COc1ccccc1C(=O)Nc1nnc(CCc2ccccc2)s1,34,i,1,i,10,332*
COc1cc(/C=C2\SC(=S)N(CCC(=O)Nc3ccccc3)C2=O)cc(OC)c1OC,24,i,-1,i,29*,101
CCCCN1C(=O)/C(=C/C=C2\Oc3ccccc3N2CC)SC1=S,nt,nt,nt,nt,9,nt
Cc1ccc(-c2nnn(CC(=O)NCCc3ccc4c(c3)OCO4)n2)o1,10,i,0,i,14,329*
